Experiment [1] concerns turtle Estrogen Receptor (ERa), gene 101933533. Description: ATG_trERa_XSP2: Attagene TRANS-FACTORIAL Multi-Species (XSP2) HepG2 Assay for turtle Estrogen Receptor (ERa) (AID 2283812).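 Further: human HepG2 liver cells transiently expressing turtle ERa-Gal4 chimeric receptor; actives raise reporter signal above DMSO so AC50 reflects agonist activity.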 In outline: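 HepG2 cells transiently transfected with GAL4-UAS reporter units expressing turtle ERa-Gal4 chimera. Reporter mRNA measured after 24 h dosing by RT-PCR, fluorescent labelling and capillary electrophoresis; gain of signal fitted versus DMSO.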

The target of experiment [2] is GAL4 Transcription Factor (Internal Marker), GAL4 (gene 855828) (UniProt P04386). Nature of the experiment: ATG_GAL4_XSP2: Attagene TRANS-FACTORIAL Multi-Species (XSP2) HepG2 Assay for GAL4 Transcription Factor (Internal Marker) (AID 2283814).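 Further: GAL4 reporter mRNA background control in MRTU transfected cells not a receptor target.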 The method in brief:
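HepG2 cells transiently transfected with GAL4-UAS reporter units, stimulated with 3 nM 6-alpha-fluorotestosterone plus 1.5 nM norgestrel, dosed 24 h. Reporter mRNA by RT-PCR/capillary electrophoresis; gain-of-signal fit versus DMSO, background control.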

Experiment [3] deals with turtle Androgen Receptor (AR), gene 101947425. Nature of the experiment: ATG_trAR_XSP2: Attagene TRANS-FACTORIAL Multi-Species (XSP2) HepG2 Assay for turtle Androgen Receptor (AR) (AID 2283815).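 On AC50: potency for gain of reporter signal meaning activation above DMSO baseline.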 As for the experimental part: ATG_XSP2_multi-species_TRANS is a cell-based, multiplexed assay created by modifying the existing Attagene TRANS-FACTORIAL system to include a panel of nuclear receptors from some or all the following species: human (Homo sapiens), mouse (Mus musculus), frog (Xenopus laevis), zebrafish (Danio rerio), chicken (Gallus gallus), and turtle (Chrysemys picta). The […] format uses HepG2, a human liver cell line, with measurements taken at 24 hours after chemical dosing in a 24-well plate. Xsp2 included 3 nM 6-alpha-fluorotestosterone and 1.5 nM norgestrel to stimulate the androgen receptor.ATG_trAR_XSP2 is one of 29 assay components measured or calculated from the ATG_XSP2_multi-species_TRANS assay. It is designed to make measurements of mRNA induction, a form of inducible reporter, as detected with fluorescence intensity signals by Reverse transcription polymerase chain reaction (RT-PCR) and Capillary electrophoresis technology.The assay endpoint ATG_trAR_XSP2 was analyzed in the positive analysis fitting direction relative to DMSO as the negative control and baseline of activity. […] Furthermore, this assay endpoint can be referred to as a primary readout, because this assay has produced multiple assay endpoints where this one serves a reporter gene function. […]
Human liver HepG2 cells are transiently transfected with multiple reporter transcription units (MRTUs) in 6-well plates using FuGene 6 reagent (Roche; 3 ml FuGene/1 mg DNA). […] A major difference between the CIS and TRANS system is that in CIS activities of endogenous TFs are measured, whereas the TRANS assay evaluates changes in activities of exogenous, chimeric NR-Gal4 proteins. […] The fragments were purified using Qiaquick PCR columns (Qiagen), analyzed on an ABI 3130xL genetic analyzer (Applied Biosystems) with peak positions identified by using a set of X-rhodamine (ROX)-labeled MapMarker1000 molecular weight standards (BioVentures). […]

In experiment [4] the target is chicken Estrogen Receptor (ERa), ESR1 (gene 396099) (UniProt P06212). Description: ATG_chERa_XSP2: Attagene TRANS-FACTORIAL Multi-Species (XSP2) HepG2 Assay for chicken Estrogen Receptor (ERa) (AID 2283817).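 Further: actives raise reporter signal above DMSO so AC50 reflects ER activation.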 The method in brief: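 HepG2 cells transiently transfected with multiplexed GAL4-UAS reporter units expressing chimeric chicken ERa-Gal4; 24 h compound exposure. Reporter mRNA measured by RT-PCR with 6-FAM labelling, HpaI digestion and capillary electrophoresis; gain-of-signal fitted versus DMSO.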

The test system of experiment [5] is zebrafish Estrogen Receptor (ER2a), gene 317734. Description: ATG_zfER2a_XSP2: Attagene TRANS-FACTORIAL Multi-Species (XSP2) HepG2 Assay for zebrafish Estrogen Receptor (ER2a) (AID 2283818).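 Further: hits raise reporter mRNA so AC50 reflects activation of zebrafish ER2a.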 The method in brief: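 HepG2 cells transiently transfected with GAL4-UAS reporter units and chimeric zebrafish ER2a-Gal4, exposed 24 h; medium contains 3 nM 6-alpha-fluorotestosterone and 1.5 nM norgestrel. Reporter mRNA quantified by RT-PCR, HpaI digestion, capillary electrophoresis; gain versus DMSO.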

Experiment [6] deals with chicken Androgen Receptor (AR), gene 422165. Nature of the experiment: ATG_chAR_XSP2: Attagene TRANS-FACTORIAL Multi-Species (XSP2) HepG2 Assay for chicken Androgen Receptor (AR) (AID 2283819).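 Further: hits raise reporter mRNA above DMSO so potency is for activation.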 In outline: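 HepG2 cells transiently transfected with chicken AR–GAL4 chimeric reporter constructs, stimulated with 3 nM 6-alpha-fluorotestosterone plus 1.5 nM norgestrel, dosed 24 h. Reporter mRNA quantified by RT-PCR and capillary electrophoresis; gain of signal fitted versus DMSO.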

Experiment [7] deals with frog Estrogen Receptor (ER), gene 398734. Description: ATG_frER1_XSP2: Attagene TRANS-FACTORIAL Multi-Species (XSP2) HepG2 Assay for frog Estrogen Receptor (ER) (AID 2283821).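 Further: hits raise reporter mRNA above DMSO baseline so potency means agonist or activator.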 The method in brief: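 HepG2, transient MRTU transfection, chimeric NR-GAL4/UAS reporters; 24 h compound exposure, 24-well. Readout: reporter mRNA via RT-PCR + capillary electrophoresis, fluorescence. Positive fit vs DMSO baseline.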

The nature of experiment [8]: ATG_M_19_XSP2: Attagene TRANS-FACTORIAL Multi-Species (XSP2) HepG2 Assay for M32 Transcription Factor (Internal Marker) (AID 2283822). In outline: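 Internal background marker in a multi-species nuclear receptor TRANS panel: transfected HepG2 cells exposed 24 h, with 3 nM 6-alpha-fluorotestosterone and 1.5 nM norgestrel present. Readout is RT-PCR of reporter transcripts resolved by capillary electrophoresis, gain-of-signal versus DMSO.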

The subject of experiment [9] is zebrafish Estrogen Receptor (ER2b), gene 317733. Nature of the experiment: ATG_zfER2b_XSP2: Attagene TRANS-FACTORIAL Multi-Species (XSP2) HepG2 Assay for zebrafish Estrogen Receptor (ER2b) (AID 2283823).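 Further: fitted upward as reporter gain over DMSO so potency reflects activation.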 The method in brief:
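Reporter transcripts quantified by RT-PCR, fluorescent labelling and capillary electrophoresis after 24 h dosing of transfected HepG2 expressing zebrafish ER2b-GAL4 fusion. Medium contained 3 nM 6-alpha-fluorotestosterone plus 1.5 nM norgestrel; DMSO baseline.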

For experiment [10], the target named is Estrogen receptor beta (Homo sapiens) (UniProt Q92731). Nature of the experiment: ATG_hERb_XSP2: Attagene TRANS-FACTORIAL Multi-Species (XSP2) HepG2 Assay for human Estrogen Receptor (ERb) (AID 2283813).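 Further: actives raise reporter mRNA above DMSO so AC50 reflects agonist induction.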 In outline:
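HepG2 cells transiently transfected with GAL4-UAS reporter units and chimeric human ERb-Gal4, 24 h exposure. Reporter mRNA quantified by RT-PCR with FAM labelling, HpaI digestion and capillary electrophoresis; gain of signal versus DMSO.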

Several values for one entry are separate records, joined by “and”; a condition that tells them apart may be missing. Equal entries are not always repeated. Records with an inconclusive call do not appear. Where a structure was tested more than once in an assay, its records may differ in their call. Activity calls are given as the source filed them. How the source made its calls: active means hit-call score of the fitted dose curve at least 0.9, where 1 is the maximum; inconclusive means response in the unintended direction; inactive means score below 0.9.

Chain of GAL4 Transcription Factor (Internal Marker), GAL4 (gene 855828) (P04386 whole entry, looked up, the tested form may be a part): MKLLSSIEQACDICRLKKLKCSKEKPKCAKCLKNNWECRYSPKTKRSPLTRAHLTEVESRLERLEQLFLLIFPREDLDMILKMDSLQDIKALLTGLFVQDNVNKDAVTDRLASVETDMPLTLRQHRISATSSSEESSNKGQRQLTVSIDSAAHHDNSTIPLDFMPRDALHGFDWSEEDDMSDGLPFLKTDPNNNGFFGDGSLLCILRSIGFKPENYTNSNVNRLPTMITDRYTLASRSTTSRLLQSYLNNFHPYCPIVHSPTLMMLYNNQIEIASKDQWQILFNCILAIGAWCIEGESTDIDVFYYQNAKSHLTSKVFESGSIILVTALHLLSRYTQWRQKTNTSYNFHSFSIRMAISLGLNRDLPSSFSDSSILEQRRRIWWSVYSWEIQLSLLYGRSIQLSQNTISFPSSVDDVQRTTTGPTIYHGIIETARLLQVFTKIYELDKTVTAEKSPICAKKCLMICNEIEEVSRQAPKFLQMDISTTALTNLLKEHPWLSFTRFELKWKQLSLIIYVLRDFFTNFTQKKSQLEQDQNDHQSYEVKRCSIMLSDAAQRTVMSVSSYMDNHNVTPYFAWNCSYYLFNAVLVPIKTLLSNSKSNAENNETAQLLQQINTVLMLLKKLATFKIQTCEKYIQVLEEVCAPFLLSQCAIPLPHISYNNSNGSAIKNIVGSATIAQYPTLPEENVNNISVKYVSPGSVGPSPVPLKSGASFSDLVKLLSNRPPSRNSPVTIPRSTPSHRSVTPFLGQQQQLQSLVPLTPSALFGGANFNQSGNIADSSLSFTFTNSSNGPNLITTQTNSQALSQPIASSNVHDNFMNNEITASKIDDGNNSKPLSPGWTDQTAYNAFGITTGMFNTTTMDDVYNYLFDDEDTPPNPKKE
Chain of chicken Estrogen Receptor (ERa), ESR1 (gene 396099) (P06212 whole entry, looked up, the tested form may be a part): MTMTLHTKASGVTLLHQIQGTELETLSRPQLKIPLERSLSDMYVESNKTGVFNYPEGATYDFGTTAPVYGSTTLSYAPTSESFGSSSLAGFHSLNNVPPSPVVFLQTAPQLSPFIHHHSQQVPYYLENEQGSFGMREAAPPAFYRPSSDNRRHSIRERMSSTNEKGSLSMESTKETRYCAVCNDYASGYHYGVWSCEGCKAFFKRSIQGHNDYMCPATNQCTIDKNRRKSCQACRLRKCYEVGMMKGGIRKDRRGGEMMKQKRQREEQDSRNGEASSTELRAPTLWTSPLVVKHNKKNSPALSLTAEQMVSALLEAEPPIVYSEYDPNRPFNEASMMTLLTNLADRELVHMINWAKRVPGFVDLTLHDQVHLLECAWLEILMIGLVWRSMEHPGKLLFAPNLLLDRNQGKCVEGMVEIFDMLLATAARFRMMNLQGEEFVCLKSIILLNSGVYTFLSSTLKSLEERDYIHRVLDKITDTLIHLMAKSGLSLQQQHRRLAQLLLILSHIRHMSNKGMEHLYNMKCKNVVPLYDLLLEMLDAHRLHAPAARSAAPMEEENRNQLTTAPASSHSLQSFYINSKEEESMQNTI
Chain of Estrogen receptor beta (Homo sapiens) (Q92731 whole entry, looked up, the tested form may be a part): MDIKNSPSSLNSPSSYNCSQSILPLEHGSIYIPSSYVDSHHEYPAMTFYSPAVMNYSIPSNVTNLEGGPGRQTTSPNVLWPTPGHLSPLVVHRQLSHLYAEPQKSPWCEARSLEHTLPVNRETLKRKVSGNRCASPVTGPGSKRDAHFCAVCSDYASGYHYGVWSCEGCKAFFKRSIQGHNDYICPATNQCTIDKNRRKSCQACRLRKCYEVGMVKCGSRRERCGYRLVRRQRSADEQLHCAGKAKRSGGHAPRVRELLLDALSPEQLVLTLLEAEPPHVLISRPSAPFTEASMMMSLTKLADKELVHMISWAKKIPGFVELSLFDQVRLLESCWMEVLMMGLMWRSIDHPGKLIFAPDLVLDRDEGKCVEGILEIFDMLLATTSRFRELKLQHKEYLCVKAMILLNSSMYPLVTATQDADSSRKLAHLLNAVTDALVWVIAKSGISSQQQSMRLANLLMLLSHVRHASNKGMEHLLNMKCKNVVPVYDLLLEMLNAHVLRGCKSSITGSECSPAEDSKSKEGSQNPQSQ

`CCCCC(CC)COC(=O)c1ccc(O)cc1` (centres undefined): the half-maximal activity concentration (AC50) in experiment [1] was 25.3 µM (active); in experiment [3] it was 53.2 µM (active); in [4], 6.15 µM (active); in [5], 33.4 µM (active); in experiment [6] it was 51.9 µM (active); in [7] it was 49.9 µM (active). Moreover, in [9], the half-maximal activity concentration (AC50) was 16.3 µM (active). In addition, the result in [2] and in experiment [8] was inactive.
On to `O=c1c(O)c(-c2ccc(O)cc2)oc2cc(O)cc(O)c12`, for which the half-maximal activity concentration (AC50) in experiment [1] is 2.27 µM (active) and 1.08 µM (active); in experiment [3], 3.01 µM (active) and 1.32 µM (active); in experiment [4] it was 3 µM (active) and 1.53 µM (active); in experiment [5], 1.61 µM (active) and 981 nM (active); in experiment [6], 3.26 µM (active) and 1.35 µM (active); in experiment [7] it was 2.48 µM (active) and 1.49 µM (active). For the same molecule, the AC50 in experiment [9] is 2.83 µM (active) and 1.85 µM (active).
For `OCc1cccc(Oc2ccccc2)c1`, the AC50 in experiment [1] is 17.1 µM (active) and 11.5 µM (active); in experiment [10], 26.9 µM (active) and 8.78 µM (active); in [4], 16 µM (active) and 6.22 µM (active); in [5], 23.5 µM (active) and 14.7 µM (active); in experiment [7], 27 µM (active) and 27.1 µM (active); in [9], 46.5 µM (active) and 12.4 µM (active). Further, the call in experiment [2] was inactive.
On to `Cc1cc(=O)oc2cc(N(C)C)ccc12`, for which the AC50 is 49.9 µM (active) in experiment [1]; 31.4 µM (active) in experiment [4]; 100 µM (active) in experiment [5]; 19.2 µM (active) and 27.6 µM (active) in experiment [7]; 77.1 µM (active) and 100 µM (active) in experiment [9]. The call in [1], in [10], in [2], in [4] and in experiment [5] was inactive.
As to `Clc1ccc(C(c2ccccc2Cl)C(Cl)Cl)cc1` (centres undefined), the AC50 in [1] is 1.29 µM (active) and 8.5 µM (active); in [10], 3.01 µM (active) and 5.58 µM (active); in experiment [4], 3.1 µM (active) and 7.58 µM (active); in [5], 2.3 µM (active) and 2.61 µM (active); in [7], 2.74 µM (active) and 4.46 µM (active); in [9] it was 2.37 µM (active) and 1.97 µM (active).
Consider `Oc1ccc2cc(SSc3ccc4cc(O)ccc4c3)ccc2c1`, for which the AC50 is 1.07 µM (active) in experiment [1]; 2.29 µM (active) and 634 nM (active) in experiment [4]; 0.822 µM (active) in experiment [5]; 40.7 µM (active) in experiment [6]; 2.56 µM (active) and 2.52 µM (active) in [9]. Further, the result in experiment [1], in experiment [3], in experiment [6] and in experiment [7] was inactive.
Consider `BrCc1cccc(Oc2ccccc2)c1`, for which the AC50 was 15.9 µM (active) and 18.2 µM (active) in experiment [1]; 21.3 µM (active) and 7.91 µM (active) in [10]; 27.5 µM (active) and 21.5 µM (active) in experiment [4]; 19.2 µM (active) and 11.9 µM (active) in experiment [5]; 7.78 µM (active) and 26.9 µM (active) in experiment [7]; 34.9 µM (active) and 12.4 µM (active) in experiment [9].

These data come from PubChem BioAssay (EPA / NIEHS).
